Paper PMC4336329 (PLoS ONE, 2015)
Out of some 310,000 compounds screened, about 14,000 (4.5%) showed an effect of 50% or more. The effect is printed as a negative number. The sample holds strong results, similar compounds and a random draw of the others, so the mix is not that of the screen.

biological target: human ether-à-go-go-related gene (hERG) potassium channel (human, UniProt Q12809); assay: primary screen, population patch clamp on CHO cells stably expressing hERG; higher = less effect of the substance
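Also: peak tail current of the secondary pulse compared with the same well before compound.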

Chain of human ether-à-go-go-related gene (hERG) potassium channel (Q12809 whole entry, looked up): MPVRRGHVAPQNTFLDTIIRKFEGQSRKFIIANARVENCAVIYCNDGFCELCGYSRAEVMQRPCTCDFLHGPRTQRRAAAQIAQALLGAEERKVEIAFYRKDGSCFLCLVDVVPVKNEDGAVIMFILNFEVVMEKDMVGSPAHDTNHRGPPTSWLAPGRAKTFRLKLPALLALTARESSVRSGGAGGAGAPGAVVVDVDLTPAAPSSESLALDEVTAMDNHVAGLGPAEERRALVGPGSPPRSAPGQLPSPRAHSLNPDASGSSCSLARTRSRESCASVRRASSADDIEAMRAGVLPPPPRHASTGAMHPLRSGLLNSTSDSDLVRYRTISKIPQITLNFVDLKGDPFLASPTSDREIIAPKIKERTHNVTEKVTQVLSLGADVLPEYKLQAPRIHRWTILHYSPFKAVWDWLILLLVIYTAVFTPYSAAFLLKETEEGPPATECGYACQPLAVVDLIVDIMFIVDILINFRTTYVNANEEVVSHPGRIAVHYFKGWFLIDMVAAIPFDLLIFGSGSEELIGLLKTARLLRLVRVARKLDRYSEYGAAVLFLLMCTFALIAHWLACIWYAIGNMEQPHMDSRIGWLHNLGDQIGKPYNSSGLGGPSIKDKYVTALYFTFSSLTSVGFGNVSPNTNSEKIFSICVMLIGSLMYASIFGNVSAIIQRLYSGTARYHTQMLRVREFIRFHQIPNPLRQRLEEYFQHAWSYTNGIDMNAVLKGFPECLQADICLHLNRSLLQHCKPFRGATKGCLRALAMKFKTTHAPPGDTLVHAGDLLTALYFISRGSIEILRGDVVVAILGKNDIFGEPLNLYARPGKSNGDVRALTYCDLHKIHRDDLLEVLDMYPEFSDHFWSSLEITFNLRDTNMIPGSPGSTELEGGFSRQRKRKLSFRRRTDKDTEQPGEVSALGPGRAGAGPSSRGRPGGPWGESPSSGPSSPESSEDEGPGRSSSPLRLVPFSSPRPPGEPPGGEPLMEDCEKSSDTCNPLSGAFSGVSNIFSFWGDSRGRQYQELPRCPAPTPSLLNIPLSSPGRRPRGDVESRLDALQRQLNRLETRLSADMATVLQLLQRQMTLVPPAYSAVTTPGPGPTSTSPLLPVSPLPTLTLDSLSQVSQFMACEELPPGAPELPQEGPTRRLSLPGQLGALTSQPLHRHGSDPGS

SMILES | hERG current change (%, negative = inhibition) at 10uM [%]
O=C(c1ccc(NC2=NC3CS(=O)(=O)CC3S2)cc1)N1CCN(c2ccc([N+](=O)[O-])cc2)CC1 (stereo not shown) | -4.75
N#CCSc1nc2ccccc2c(=O)n1CCCC(=O)NCC1CCCO1 (stereo not shown) | -12.4
CCOC(=O)c1ccc(NC(=O)c2c(C)[nH]c(C(=O)OCC)c2C)cc1 | -6.95
CN(C)CCCNc1oc(-c2ccccc2Cl)nc1S(=O)(=O)c1ccc(F)cc1 | -59.9
Cc1cc(NS(=O)(=O)c2ccc(NC(=O)CSc3nc4ncc(Br)cc4[nH]3)cc2)nc(C)n1 | 20.8
CCN1C(=O)c2ccccc2Sc2ccc(C(=O)NCCCN(CC(C)C)CC(C)C)cc21 | -64.3
Cc1ccc(-c2nnc(N3CCN(C(=O)Cn4c(=O)n(C)c5ccccc54)CC3)c3ccccc23)cc1 | -28.7
CN(CC(=O)Nc1ccccn1)S(=O)(=O)c1ccc(Cl)cc1 | -9.34
O=C(N/N=C/c1cc([N+](=O)[O-])cc([N+](=O)[O-])c1O)C(O)(c1ccccc1)c1ccccc1 | -4.37
C[C@H](NC(=O)c1ccco1)C(=O)NC1CCCCCC1 | -0.515
CN(Cc1nc(-c2cccs2)no1)CC1(N2CCOCC2)CCCCC1 | -24.2
CC(C)c1ccc(OCC(O)CN2CCN(c3ccccc3)CC2)cc1.Cl (stereo not shown) | -47.3
CCN1/C(=C2/SC(=S)N(C)C2=O)C=Cc2cc(C)ccc21 | -1.96
Cl.c1ccc(Nc2nc(NCC3CCCO3)c3ccccc3n2)cc1 (stereo not shown) | -31.2
NC(=O)c1ccc(Cn2c(C(=O)c3ccc(Cl)cc3)c3ccccc3[n+]2[O-])cc1 | -9.74
c1cncc(-c2noc(C34CC5CC(CC(C5)C3)C4)n2)c1 | -0.918
COc1cccc(CN(C)CC(=O)NCc2ccccc2Cl)c1 | -5.14
CCOc1ccccc1Oc1c(C)oc2cc(OC(=O)N3CCOCC3)ccc2c1=O | 4.41
CCCCN(CC)Cc1ccc(CNC(=O)Nc2ccc(Cl)cc2)o1 | -61.9
COC(CNc1nc(SC)nc2sc3c(c12)CCN(C)C3)OC | -52.5
COc1ccccc1/C=N/NC(=O)CC(=O)NCc1cccnc1 | 7.63
O=S(=O)(c1cccc2cccnc12)N1CCN(Cc2ccccc2)CC1 | -0.188
